A short description of assay [1]: NCI Yeast Anticancer Drug Screen. Data for the rad50 strain (AID 155).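 Note: 0% = growth of vehicle-only cultures of the same strain.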 As to conditions: S. cerevisiae rad50 strain growth inhibition; at 50.0 µM; stronger effect = higher value. A digest of the protocol: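 Yeast carrying a defined DNA repair defect were exposed to test compounds, and growth was compared with vehicle-treated controls to give percent inhibition.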
Assay [2] in a line: NCI Yeast Anticancer Drug Screen. Data for the mec2-1 strain (AID 157). As to conditions: S. cerevisiae mec2-1 strain, at 50.0 µM, stronger effect = higher value. A digest of the protocol: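 Mutant yeast (mec2-1) grown with compound; growth inhibition relative to vehicle control reported.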
The nature of assay [3]: NCI Yeast Anticancer Drug Screen. Data for the sgs1 mgt1 strain (AID 161).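 Note: 0% = growth of cultures given vehicle only.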 As to conditions: S. cerevisiae sgs1 mgt1 strain, at 50.0 µM, stronger effect = higher value. The essentials:
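Growth of a repair-deficient yeast mutant was monitored after compound treatment and expressed as inhibition relative to vehicle-treated cultures.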

Assay [4] in a line: NCI Yeast Anticancer Drug Screen. Data for the cln2 rad14 strain (AID 165).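 Note: 0% = growth equal to vehicle treated cultures.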 As to conditions: S. cerevisiae cln2 rad14 strain, at 50.0 µM, stronger effect = higher value. A digest of the protocol: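 Readout is yeast growth inhibition versus vehicle-treated controls, using a strain with cln2 and rad14 alterations exposed to compound.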
Assay [5] in a line: NCI Yeast Anticancer Drug Screen. Data for the bub3 strain (AID 167). To be noted: S. cerevisiae bub3 mutant strain, at 50.0 µM, stronger effect = higher value. A digest of the protocol: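 Compounds were applied to a genetically altered yeast strain carrying a cell-cycle control defect. Growth inhibition was scored against vehicle-treated controls.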
Assay [6] in a line: NCI Yeast Anticancer Drug Screen. Data for the mlh1 rad18 strain (AID 175). As to conditions: S. cerevisiae mlh1 rad18 strain growth inhibition; at 50.0 µM; stronger effect = higher value. The essentials:
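Genetically defined yeast (DNA repair-deficient) exposed to compounds; growth inhibition determined relative to vehicle.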

The panel holds about 79,000 compounds, 15% with a hit somewhere; the sample as a whole holds those more often. Unmarked numbers belong to inactive results. Activity calls are given as the source filed them. Cut-off read from the data, not from the text of the source: active = growth inhibition above about 70%; inactive = the rest.

Consider `CSCCC(NC(C)=O)C(=O)O` (stereo not drawn), for which the growth inhibition in assay [1] is 6.1%; in assay [2] it was 1.5%; in assay [3] it was -14.4%; in assay [4] it was -3.55%; in assay [5], -4.85%; in assay [6], -8.3%.
With `COC1OC(COC(=O)c2ccc([N+](=O)[O-])cc2)C(SC#N)C1O` (stereo not drawn), the growth inhibition in assay [1] is 27.4%; in assay [2], 2.05%; in assay [3], 26.2%; in assay [4], -18.3%; in assay [5], -10.6%; in assay [6] it was 33.2%.
Regarding `Nc1ncnc2scnc12`, the growth inhibition is 14.4% in assay [1]; -0.55% in assay [2]; -8.5% in assay [3]; 0.9% in assay [4]; -3.25% in assay [5]; 1.65% in assay [6].
`O=C(NNC(=O)c1cccc(F)c1)c1ccccc1`: the growth inhibition in assay [1] was -25.8%; in assay [2], -4.25%; in assay [3], -22.9%; in assay [4], -6.05%; in assay [5] it was -12.8%; in assay [6] it was 5.2%.
Turning to `O=C1C(CO)=C[C@H](O)[C@H]2O[C@@H]12`, the growth inhibition is -4.3% in assay [1]; 0.3% in assay [2]; -9.45% in assay [3]; 7.85% in assay [4]; 8.65% in assay [5]; -29.4% in assay [6].
Regarding `Cn1c(=O)c2c(nc3n2C(CCl)CO3)n(C)c1=O` (stereo not drawn), the growth inhibition in assay [1] was 40.5%; in assay [2], 12.8%; in assay [3] it was 7.75%; in assay [4] it was 9.5%; in assay [5] it was 34%; in assay [6], 32.4%.
For the compound `COc1cc(C(C#N)NNC(=O)Cc2ccccc2)cc(OC)c1OC` (stereo not drawn), the growth inhibition was -18.9% in assay [1]; -54.1% in assay [2]; -53.9% in assay [3]; 18.5% in assay [4]; -45.8% in assay [5]; -49.8% in assay [6].
`Oc1ccc(Br)cc1/C=N\NC(=S)Nc1ccc2cn[nH]c2c1`: the growth inhibition in assay [1] was 47.1%; in assay [2] it was 23.9%; in assay [3], 47.8%; in assay [4], 24.9%; in assay [5], 2.1%; in assay [6], 40.4%.
Regarding `O=C(O)CC12C3C4C5C3C1C5C42` (stereo not drawn), the growth inhibition in assay [1] was 24.1%; in assay [2] it was 17.1%; in assay [3], 15.2%; in assay [4], 8.5%; in assay [5], 47.9%; in assay [6], 26.6%.
As for `CS(=O)(=O)CCC(Nc1ccc([N+](=O)[O-])cc1[N+](=O)[O-])C(=O)O` (stereo not drawn), the growth inhibition is 4.7% in assay [1]; 6.1% in assay [2]; 22.1% in assay [3]; 4.25% in assay [4]; 5.6% in assay [5]; -11.7% in assay [6].
As to `O=C1CCC(=O)N1C(c1ccccc1)(c1ccccc1)N1C(=O)CCC1=O`, the growth inhibition in assay [1] was -20.9%; in assay [2], 12.2%; in assay [3] it was -2%; in assay [4], 29.1%; in assay [5] it was 8.25%; in assay [6] it was -6.85%.
`COc1ccc(N2C(=O)CC(c3cc(OC)c(OC)c(OC)c3)CC2=O)cc1`: the growth inhibition was -3.7% in assay [1]; -20.5% in assay [2]; 10.4% in assay [3]; 3.1% in assay [4]; 8.25% in assay [5]; -2.75% in assay [6].
Regarding `COC(C(=O)C(O)C(C)O)C1CC2C=C3C=C(OC4CC(OC5CC(O)C(OC)C(C)O5)C(OC(C)=O)C(C)O4)C(C)C(=O)C3=C(O)C2=C(O)C1OC1CC(OC2CC(OC3CC(C)(O)C(OC(=O)C(C)C)C(C)O3)C(O)C(C)O2)C(O)C(C)O1` (stereo not drawn), the growth inhibition in assay [1] is 51%; in assay [2] it was 50.7%; in assay [3], 38.5%; in assay [4] it was 81.9% (active); in assay [5], 26.4%; in assay [6] it was 45.8%.
As for `CCCCCCCCCCCCCCCCS`, the growth inhibition in assay [1] is -2.15%; in assay [2], -16.4%; in assay [3], 17.6%; in assay [4], -6.6%; in assay [5], 6.6%; in assay [6], -4.8%.
As to `COc1cc2ccc1-c1cc(ccc1O)CC1c3cc4c(cc3CCN1C)Oc1c(OC)cc3c(c1O4)C(C2)N(C)CC3` (stereo not drawn), the growth inhibition in assay [1] was 1%; in assay [2] it was -7.15%; in assay [3], -18.5%; in assay [4] it was -1.7%; in assay [5], -6.15%; in assay [6], 0.25%.
As for `COC(=O)/C=C/c1cc(=O)n2c(nc3ccccc32)s1`, the growth inhibition is -11.1% in assay [1]; -20.1% in assay [2]; -13.2% in assay [3]; -35.2% in assay [4]; -41.5% in assay [5]; -12.2% in assay [6].
Take `CC(C)=CC1CC(=O)C1(C)Sc1ccccc1` (stereo not drawn): the growth inhibition was 26.9% in assay [1]; -1.5% in assay [2]; 24.2% in assay [3]; 12.9% in assay [4]; 4.7% in assay [5]; 2.95% in assay [6].
In the case of `CCOC(=O)CCCOc1ccccc1`, the growth inhibition is 24.4% in assay [1]; -2.95% in assay [2]; -9.55% in assay [3]; 7.6% in assay [4]; 16.1% in assay [5]; 19.7% in assay [6].
As to `COc1nc2cc3c(cc2n2cccc12)oc1ccccc13`, the growth inhibition is 11.9% in assay [1]; 7.5% in assay [2]; -4% in assay [3]; 12.2% in assay [4]; -1.75% in assay [5]; -2.65% in assay [6].
Take `CC(C)CC(C)OC(=O)CC(CC(=O)OC(C)CC(C)C)C(=O)OC(C)CC(C)C` (stereo not drawn): the growth inhibition is -6.8% in assay [1]; -17.1% in assay [2]; -13.1% in assay [3]; 26.2% in assay [4]; 20.9% in assay [5]; -4.15% in assay [6].
For the compound `CN(C(=O)CCC1OCCO1)c1cc([N+](=O)[O-])ccc1OCc1ccccc1`, the growth inhibition was 22.1% in assay [1]; -1.05% in assay [2]; 1.5% in assay [3]; 9.8% in assay [4]; 2% in assay [5]; 15.2% in assay [6].
On to `Nc1nc(N)nc(-c2ccco2)n1`, for which the growth inhibition was -15.1% in assay [1]; -6.6% in assay [2]; -27.1% in assay [3]; -81.8% in assay [4]; -0.85% in assay [5]; -5.2% in assay [6].
In the case of `CCCCCCCCCC1OCCCO1`, the growth inhibition in assay [1] was -14.3%; in assay [2], 0.15%; in assay [3] it was 12.2%; in assay [4] it was -0.1%; in assay [5], -4.5%; in assay [6], -16.3%.
As for `CCOC(C)C1C2CCCCC21` (stereo not drawn), the growth inhibition in assay [1] was 2.1%; in assay [2], 0.75%; in assay [3], 6.2%; in assay [4], -54%; in assay [5] it was 4.85%; in assay [6], 8.75%.
With `Cc1ccc(C)c2c(CC(=O)O)c[nH]c12`, the growth inhibition in assay [1] is -4.35%; in assay [2], -11.2%; in assay [3] it was -5.9%; in assay [4] it was -15.6%; in assay [5], 6.05%; in assay [6], -2.5%.
Regarding `O=C(Nc1cc(Cl)ccc1Cl)Oc1c(Cl)cc(Cl)c(Cl)c1[N+](=O)[O-]`, the growth inhibition in assay [1] was 10.2%; in assay [2] it was -37.1%; in assay [3], 29.1%; in assay [4], -33.8%; in assay [5], -0.55%; in assay [6], 15.8%.
`CC(=O)C1CCC(C)(O)CC1=O` (stereo not drawn): the growth inhibition in assay [1] is -0.6%; in assay [2], -18%; in assay [3] it was -14.5%; in assay [4] it was -9.35%; in assay [5] it was -8.4%; in assay [6], -3.65%.
For the compound `CCOC(=O)c1ncn2c1[nH]c(=S)c1ccccc12`, the growth inhibition in assay [1] was -14.8%; in assay [2], -19.1%; in assay [3], -11.2%; in assay [4], -0.95%; in assay [5], -17.9%; in assay [6], -2.05%.
As to `Cc1ccc(C(C)C)cc1NC=O`, the growth inhibition in assay [1] is -6.55%; in assay [2] it was -13.3%; in assay [3] it was -20.1%; in assay [4], 0.05%; in assay [5], -2.6%; in assay [6] it was 5.4%.
Consider `O=C(Nc1ccc(Cl)cc1)OC(C(=O)c1ccccn1)c1ccccn1` (stereo not drawn), for which the growth inhibition in assay [1] is 0.25%; in assay [2], 13.7%; in assay [3], -17.6%; in assay [4], 5.75%; in assay [5], 7.1%; in assay [6] it was 8.5%.
On to `CCOc1ccc2nc(N=NC(C(C)=O)C(C)=O)sc2c1`, for which the growth inhibition in assay [1] is 26.9%; in assay [2], 9.8%; in assay [3], 1.3%; in assay [4], 14.1%; in assay [5], 5.55%; in assay [6], 15.9%.
On to `Oc1ccccc1C1SC(c2ccccc2O)SC(c2ccccc2O)S1` (stereo not drawn), for which the growth inhibition in assay [1] was 96.9% (active); in assay [2], 96% (active); in assay [3] it was 95.7% (active); in assay [4], 93.1% (active); in assay [5], 97% (active); in assay [6], 95.8% (active).
For `O=c1[nH]c(-c2ccc(-c3nc4cc([N+](=O)[O-])ccc4c(=O)[nH]3)cc2)nc2cc([N+](=O)[O-])ccc12`, the growth inhibition is -33% in assay [1]; -13.8% in assay [2]; -26.7% in assay [3]; -6.9% in assay [4]; -24.5% in assay [5]; -13.3% in assay [6].
Turning to `CC(c1ccccc1)n1cnc2c(Cl)ncnc21` (stereo not drawn), the growth inhibition in assay [1] is 5%; in assay [2] it was -16.7%; in assay [3], 5.05%; in assay [4], -0.5%; in assay [5], 6.3%; in assay [6], -17.2%.
Turning to `COC1OCC(NC(C)=O)C(OC(C)=O)C1OC(C)=O` (stereo not drawn), the growth inhibition was 12.4% in assay [1]; -13.1% in assay [2]; -4.1% in assay [3]; 2.35% in assay [4]; -1.3% in assay [5]; -8% in assay [6].
For the compound `CSC(C(=O)O)c1cc(-c2c(Cl)cccc2Cl)no1` (stereo not drawn), the growth inhibition was -1.95% in assay [1]; 23.8% in assay [2]; 29% in assay [3]; 8.85% in assay [4]; 24.4% in assay [5]; 22.9% in assay [6].
Take `Cc1cc(Cl)ccc1N1C(=O)C(=O)C(c2nc3ccccc3s2)/C(=N\NC(=O)c2ccccc2O)C1=O` (stereo not drawn): the growth inhibition was -37.9% in assay [1]; 0.45% in assay [2]; -9.8% in assay [3]; 10.8% in assay [4]; -15.2% in assay [5]; -14.9% in assay [6].
With `CCOC(=O)c1cc(CC)[nH]c(=O)c1C#N`, the growth inhibition is -19.1% in assay [1]; 8.05% in assay [2]; -11.3% in assay [3]; -32.7% in assay [4]; 5.4% in assay [5]; 2.3% in assay [6].

Source of the values: PubChem BioAssay (NCI).
